Compound activity as filed in PubChem.
Compounds with a hit are over-represented: about 1.5% of the library has one in this group of screens.
Mtb hypoxia inh: PubChem AID 1159583 | M. tuberculosis hypoxia-regulated fluorescent reporter, fluorescence | fluorescence inhibition, % (concentration not given with the values) | 300,000 tested, 0.1% active; in the data active = fluorescence inhibition mostly above about 23%, no sharp cut-off; inactive = mostly below about 17%
VHR inh abs: VHR1 phosphatase inhibitors, primary screen, biochemical, absorbance, uHTS; Dual specificity protein phosphatase 3 (Homo sapiens), P51452; recombinant VHR phosphatase, pNPP absorbance; inhibition, % at 13.3 µM; 290,000 tested, 0.52% active; AID 1654, 2009; in the data active = inhibition above about 50%
Target sequence (P51452 whole entry, looked up): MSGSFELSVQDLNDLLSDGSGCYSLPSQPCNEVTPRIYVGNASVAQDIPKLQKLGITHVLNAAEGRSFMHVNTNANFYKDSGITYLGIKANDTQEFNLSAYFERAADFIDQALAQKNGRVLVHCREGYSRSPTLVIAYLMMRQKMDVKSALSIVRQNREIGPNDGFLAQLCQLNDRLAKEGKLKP
MazF activator: activators of E. coli MazEF toxin-antitoxin RNase, primary screen, biochemical, fluorescence, uHTS. FAM/BHQ RNA-DNA oligo cleavage fluorescence, 5 h. activation, % at 20 µM. 350,000 tested, 0.32% active. AID 504720, 2011; in the data active = activation above about 50%
Target sequence (P0AE70 whole entry, looked up): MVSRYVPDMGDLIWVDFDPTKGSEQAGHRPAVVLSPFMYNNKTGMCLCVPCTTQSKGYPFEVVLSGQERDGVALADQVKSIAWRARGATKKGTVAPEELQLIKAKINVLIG
PrP UTR inh: inhibition of PrP 5' UTR reporter expression. cell-based PrP 5' UTR mRNA reporter, plate reader. inhibition, % (concentration not given with the values). 340,000 tested, 0.35% active; in the data active = inhibition above about 52%; also: 0 = median of the neutral control wells
PrPC TRFRET: inhibitors of human cell surface prion protein PrPC, primary screen, cell-based, TR-FRET. inhibition, % at 13.8 µM. 370,000 tested, 0.43% active. Major prion protein (Homo sapiens), P04156. TR-FRET read-out; in the data active = inhibition above about 24%; also: 0% = median of the test wells and 100% = reference compound wells
SARS 3CLpro inh-1: SARS-CoV 3CLpro protease inhibitors, primary screen, biochemical, quenched FRET; 290,000 tested, 0.14% active; recombinant SARS-CoV 3CLpro, quenched FRET peptide cleavage; AID 1706, 2009; Replicase polyprotein 1ab (Severe acute respiratory syndrome coronavirus), P0C6X7; inhibition, % at 6 µM; in the data active = inhibition above about 12%
SARS 3CLpro inh-2: confirmation of SARS coronavirus 3C-like protease inhibitors, retest, confirmation, biochemical; inhibition, % at 6 µM; shares compounds with SARS 3CLpro inh-1; QFRET protease activity assay, 3CLpro; 380 tested, 36% active; in the data active = inhibition above about 13%
An asterisk follows results filed as active.

O=C(Oc1ccc(Cl)cc1N1C(=O)CCC1=O)c1ccco1 was read as VHR inh abs -0.6, MazF activator 1.6, PrP UTR inh -10.2, PrPC TRFRET -1.4, SARS 3CLpro inh-1 15.1* and SARS 3CLpro inh-2 18.1*.
For Nc1ncc(Br)cc1S(=O)(=O)Nc1cc(C(F)(F)F)cc(C(F)(F)F)c1 the results were VHR inh abs 14.0, MazF activator -0.3, PrP UTR inh -21.5, PrPC TRFRET 24.4, SARS 3CLpro inh-1 22.6* and SARS 3CLpro inh-2 15.2*.
`COC(=O)c1cc(-c2ccccc2)sc1N` gave Mtb hypoxia inh -15.1, VHR inh abs 13.3, MazF activator -8.9, PrP UTR inh -27.9, PrPC TRFRET -1.5, SARS 3CLpro inh-1 51.2* and SARS 3CLpro inh-2 3.5.
`NC(Cc1ccc([N+](=O)[O-])cc1)=NOC(=O)c1ccco1` gave Mtb hypoxia inh 4.3.
`Cc1ccc(C=NNC(=O)Cn2nnc(N)n2)cc1` gave Mtb hypoxia inh -2.8.
Screening COc1ccccc1NC(=O)C1CCCN1S(=O)(=O)c1cccc2nsnc12 (stereo unspecified) returned Mtb hypoxia inh -6.1, VHR inh abs 2.3, MazF activator -0.4, PrP UTR inh -17.1 and SARS 3CLpro inh-1 -1.7.
CCn1cc(C(=O)NCCCOC)c(=O)c2cc(S(=O)(=O)N(C)C3CCCCC3)ccc21 was read as VHR inh abs 7.8, MazF activator -5.3, PrP UTR inh -6.9, PrPC TRFRET -2.4 and SARS 3CLpro inh-1 0.7.
`O=C(NN=Cc1cc([N+](=O)[O-])ccc1N1CCNCC1)c1ccc([N+](=O)[O-])cc1` gave Mtb hypoxia inh -13.9.
For O=C(NCc1ccco1)C(c1ccco1)N(CCc1ccccc1)C(=O)Cn1nnc2ccccc21 (stereo unspecified) the results were VHR inh abs -3.7, MazF activator 0.4, PrP UTR inh -11.0, PrPC TRFRET 2.4, SARS 3CLpro inh-1 25.9* and SARS 3CLpro inh-2 27.6*.
Screening Cc1cc2c(cc1C)C(c1ccccc1F)CC(=O)N2 (stereo unspecified) returned Mtb hypoxia inh 5.4, VHR inh abs 0.1, MazF activator 8.1, PrP UTR inh -8.5, PrPC TRFRET -0.2, SARS 3CLpro inh-1 12.6* and SARS 3CLpro inh-2 -1.9.
CCc1cc(=O)oc2cc(OC(=O)c3ccco3)ccc12 was read as Mtb hypoxia inh 1.6, VHR inh abs 6.2, MazF activator -3.9, PrP UTR inh -14.7, PrPC TRFRET 2.1, SARS 3CLpro inh-1 68.3* and SARS 3CLpro inh-2 71.5*.
`O=C(c1cc(=O)[nH]c2ccccc12)N1CCN(c2ccccc2)CC1` gave Mtb hypoxia inh 4.1, VHR inh abs -15.2, MazF activator 5.5, PrP UTR inh -27.3, PrPC TRFRET 6.0, SARS 3CLpro inh-1 32.3* and SARS 3CLpro inh-2 31.4*.
O=C(O)/C(=C\c1ccc(F)cc1)c1ccc(-c2ccccc2)cc1 was read as Mtb hypoxia inh 14.3, VHR inh abs -28.8, MazF activator -19.9, PrP UTR inh -15.4, PrPC TRFRET 7.8, SARS 3CLpro inh-1 13.0* and SARS 3CLpro inh-2 11.8.
For COc1ccc(CNC(=O)CC2C(=O)N(Cc3ccc(OC)cc3)CC2Cc2ccccc2)cc1 (stereo unspecified) the results were Mtb hypoxia inh 3.4.
COC(=O)c1sccc1NC(=O)C1C2C=CC(C2)C1C(=O)O (stereo unspecified) was read as VHR inh abs 20.4, MazF activator 5.0, PrP UTR inh -13.6, PrPC TRFRET 4.2 and SARS 3CLpro inh-1 3.2.
